# The sample as a whole holds a higher share of the strongest signals than the screen did.
# Columns and labels:
# Experiment in all cases: glycan array binding signal (z-score within array); higher = stronger binding
# Conditions in all cases: glycan notation: IUPAC condensed, linker removed
# [1] = target: Fuc(a1-2)Gal(b1-3)GalNAc(a1-3)[Fuc(a1-2)]Gal(b1-4)GlcNAc
# Method in brief: (§1)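 Columns mapping to the same glycan were averaged after glycan names were converted to IUPAC-condensed notation. The data come from 3228 arrays in the Consortium for Functional Glycomics database, limited to those with an available protein sequence. Binding is reported as a within-array Z-score averaged across arrays of one protein sequence and across linkers.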
# [2] = target: Fuc(a1-2)[Gal(a1-3)]Gal(b1-3)GlcNAc(b1-2)Man(a1-3)[Fuc(a1-2)[Gal(a1-3)]Gal(b1-3)GlcNAc(b1-2)Man(a1-6)]Man(b1-4)GlcNAc(b1-4)[Fuc(a1-6)]GlcNAc
# Method in brief: as §1
# [3] = target: Fuc(a1-2)[Gal(a1-3)]Gal(b1-3)GlcNAc(b1-3)GalNAc
# Method in brief: as §1
# [4] = target: Fuc(a1-2)[Gal(a1-4)]Gal(b1-4)GlcNAc
# Method in brief: as §1
# [5] = target: Fuc(a1-2)[GalNAc(a1-3)]Gal(b1-3)GlcNAc(b1-6)GalNAc
# Method in brief: as §1
# [6] = target: Fuc(a1-2)[GalNAc(a1-3)]Gal(b1-4)GlcNAc(b1-3)Gal(b1-4)GlcNAc
# Method in brief: as §1
# [7] = target: Fuc(a1-3)[Gal3S(b1-4)]GlcNAc
# Method in brief: as §1
# [8] = target: Gal(a1-3)Fuc(a1-2)Gal(b1-4)GlcNAc(b1-3)[Gal(a1-3)Fuc(a1-2)Gal(b1-4)GlcNAc(b1-6)]GalNAc
# Method in brief: as §1
# [9] = target: Gal(a1-3)Gal(b1-4)GlcNAc(b1-2)Man
# Method in brief: as §1
# [10] = target: Gal(a1-3)Gal(b1-4)GlcNAc(b1-2)Man(a1-3)[Gal(a1-3)Gal(b1-4)GlcNAc(b1-2)Man(a1-6)]Man(b1-4)GlcNAc(b1-4)GlcNAc
# Method in brief: as §1
# [11] = target: Gal(a1-3)[Gal(a1-4)]Gal(b1-4)GlcNAc
# Method in brief: as §1
# [12] = target: Gal(a1-4)Gal(b1-4)Glc
# Method in brief: as §1
# [13] = target: Gal(a1-4)Gal(b1-4)GlcNAc
# Method in brief: as §1
# [14] = target: Gal(b1-3)GlcNAc(b1-3)Gal(b1-3)GlcNAc
# Method in brief: as §1
# [15] = target: Gal(b1-3)GlcNAc(b1-3)Gal(b1-4)GlcNAc(b1-3)Gal(b1-4)GlcNAc(b1-2)[Gal(b1-3)GlcNAc(b1-3)Gal(b1-4)GlcNAc(b1-3)Gal(b1-4)GlcNAc(b1-6)]Man(a1-6)[Gal(b1-3)GlcNAc(b1-3)Gal(b1-4)GlcNAc(b1-3)Gal(b1-4)GlcNAc(b1-2)Man(a1-3)]Man(b1-4)GlcNAc(b1-4)[Fuc(a1-6)]GlcNAc
# Method in brief: as §1
# [16] = target: Gal(b1-4)GalNAc(b1-3)[Fuc(a1-2)]Gal(b1-4)GlcNAc
# Method in brief: as §1
# [17] = target: Gal(b1-4)GlcNAc(b1-2)Man(a1-3)[GlcNAc(b1-4)][Gal(b1-4)GlcNAc(b1-2)Man(a1-6)]Man(b1-4)GlcNAc(b1-4)GlcNAc
# Method in brief: as §1
# [18] = target: Gal(b1-4)GlcNAc(b1-2)[Gal(b1-4)GlcNAc(b1-4)]Man(a1-3)[Gal(b1-4)GlcNAc(b1-2)[Gal(b1-4)GlcNAc(b1-6)]Man(a1-6)]Man(b1-4)GlcNAc(b1-4)GlcNAc
# Method in brief: as §1
# [19] = target: Gal(b1-4)GlcNAc(b1-3)Gal(b1-4)GlcNAc(b1-3)Gal(b1-4)GlcNAc(b1-2)Man(a1-3)[Gal(b1-4)GlcNAc(b1-3)Gal(b1-4)GlcNAc(b1-3)Gal(b1-4)GlcNAc(b1-2)Man(a1-6)]Man(b1-4)GlcNAc(b1-4)GlcNAc
# Method in brief: as §1
# [20] = target: Gal(b1-4)GlcNAc(b1-6)Gal(b1-4)GlcNAc
# Method in brief: as §1
# [21] = target: Gal3S(b1-3)GalNAc
# Method in brief: as §1
# [22] = target: Gal3S(b1-3)GlcNAc
# Method in brief: as §1
# [23] = target: Gal3S(b1-4)Glc
# Method in brief: as §1
# [24] = target: Gal3S(b1-4)Glc6S
# Method in brief: as §1
# [25] = target: Gal3S(b1-4)GlcNAc6S
# Method in brief: as §1
# [26] = target: Gal3S(b1-4)[Fuc(a1-3)]GlcNAc6S
# Method in brief: as §1
# [27] = target: Gal3S4S(b1-4)GlcNAc
# Method in brief: as §1
# [28] = target: Gal3S6S(b1-4)GlcNAc
# Method in brief: as §1
# [29] = target: Gal4S6S(b1-4)GlcNAc
# Method in brief: as §1
# [30] = target: GalNAc(b1-4)GlcNAc6S
# Method in brief: as §1
binder,measurement,setting,value
"MAL-II (Maackia amurensis), P93248 (protein) ATSNSKPTQVLLATFLTFFFLLLNNVNSSDELSFTINNFVPNEADLLFQGEASVSSTGVLQLTRVENGQPQQYSVGRALYAAPVRIWDNTTGSVASFSTSFTFVVKAPNPTITSDGLAFFLAPPDSQIPSGRVSKYLGLFNNSNSDSSNQIVAVEFDTYFGHSYDPWDPNYRHIGIDVNGIESIKTVQWDWINGGVAFATITYLAPNKTLIASLVYPSNQTSFIVAASVDLKEILPEWVRVGFSAATGYPTQVETHDVLSWSFTSTLEANSDAATENNVHIARYTA",glycan array binding signal (z-score),[1],-0.182
same,glycan array binding signal (z-score),[2],0.051
same,glycan array binding signal (z-score),[3],-0.241
same,glycan array binding signal (z-score),[4],-0.171
same,glycan array binding signal (z-score),[5],-0.266
same,glycan array binding signal (z-score),[6],-0.177
same,glycan array binding signal (z-score),[7],-0.195
same,glycan array binding signal (z-score),[8],-0.261
same,glycan array binding signal (z-score),[9],-0.188
same,glycan array binding signal (z-score),[10],0.244
same,glycan array binding signal (z-score),[11],-0.252
same,glycan array binding signal (z-score),[12],-0.133
same,glycan array binding signal (z-score),[13],-0.185
same,glycan array binding signal (z-score),[14],-0.172
same,glycan array binding signal (z-score),[15],0.068
same,glycan array binding signal (z-score),[16],-0.263
same,glycan array binding signal (z-score),[17],-0.267
same,glycan array binding signal (z-score),[18],-0.229
same,glycan array binding signal (z-score),[19],0.674
same,glycan array binding signal (z-score),[20],-0.23
same,glycan array binding signal (z-score),[21],8.15
same,glycan array binding signal (z-score),[22],2.09
same,glycan array binding signal (z-score),[23],1.81
same,glycan array binding signal (z-score),[24],3.27
same,glycan array binding signal (z-score),[25],6.03
same,glycan array binding signal (z-score),[26],2.12
same,glycan array binding signal (z-score),[27],-0.162
same,glycan array binding signal (z-score),[28],-0.222
same,glycan array binding signal (z-score),[29],-0.156
same,glycan array binding signal (z-score),[30],-0.292
